Screens deposited in PubChem by National Center for Advancing Translational Sciences (NCATS).
Compounds with a hit are over-represented: about 19% of the library has one in this group of screens.
TDP1 block = blocks human tyrosyl-DNA phosphodiesterase 1 | 0.28% of 350,000 active | Potency, µM (titrated, usually from 130 µM), for inactives: at the highest dose activity change, negative = inhibition, usual class: inhibitors | AID 485290 | recombinant TDP1, AlphaScreen DNA substrate cleavage; further: potency means the concentration at half of the fitted maximal effect; nearly all actives have a fitted effect of over 40% in size
Target sequence (Q9NUW8 whole entry, looked up): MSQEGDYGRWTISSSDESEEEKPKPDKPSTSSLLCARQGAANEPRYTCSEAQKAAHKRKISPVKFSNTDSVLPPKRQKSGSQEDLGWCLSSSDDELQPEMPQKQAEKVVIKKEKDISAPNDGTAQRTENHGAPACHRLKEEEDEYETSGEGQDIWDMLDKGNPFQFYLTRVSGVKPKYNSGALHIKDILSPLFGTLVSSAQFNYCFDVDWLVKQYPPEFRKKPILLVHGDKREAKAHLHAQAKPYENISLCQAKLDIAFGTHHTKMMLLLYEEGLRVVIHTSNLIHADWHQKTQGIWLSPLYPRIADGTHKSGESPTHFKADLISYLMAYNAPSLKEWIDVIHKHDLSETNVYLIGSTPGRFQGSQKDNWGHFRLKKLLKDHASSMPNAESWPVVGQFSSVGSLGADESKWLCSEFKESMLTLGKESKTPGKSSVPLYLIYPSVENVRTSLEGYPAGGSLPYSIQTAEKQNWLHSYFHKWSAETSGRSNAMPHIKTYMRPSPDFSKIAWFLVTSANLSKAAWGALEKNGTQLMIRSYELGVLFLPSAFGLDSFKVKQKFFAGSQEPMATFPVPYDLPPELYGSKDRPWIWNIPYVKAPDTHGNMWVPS
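Enzyme-compound mixtures sat 15 min at room temperature, followed by a 5 min reaction with 15 nM final substrate and 10 min with AlphaScreen beads. Recombinant human Tdp1 was used at 1 nM final.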
IL1B secr inh = inflammasome signaling inhibition, IL-1 beta readout; THP-1 LPS/ATP IL-1B secretion, AlphaLISA, 16 h; stronger effect = lower value; activity change, % at 57.5 µM; 4.7% of 360,000 active; in the data active means activity change below about -50%; inconclusive means mostly about -30% to -49%
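Secreted IL-1B measured by AlphaLISA bead assay after 16 h compound exposure of THP-1 cells; compounds (final up to 57.5 uM) added 1 h before LPS (250 ng/mL) and ATP (1.25 mM) stimulation; lower signal means less secretion.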
Giardia killer = kills Giardia lamblia. Giardia lamblia trophozoite viability. activity change, % at 7.66 µM, hits read low. 0.15% of 340,000 active. AID 540267; in the data active means activity change below about -80%; inconclusive means between about -30% and that limit;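 further: parasites exposed to compound for two days anaerobically before the ATP read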
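Media and compound were dispensed first, then trophozoites at 100 cells/well; plates sat 48 hrs at 37 deg C without oxygen before ATP luminescence reagent was added and read after 15-30 min at room temperature.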
TDP1 cell CPT = DT40-hTDP1 cell growth loss with CPT; chicken DT40 Tdp1-/-;hTDP1 cells + 20 nM CPT, ATP luminescence, 48 h; Potency, µM (titrated, usually from 46.2 µM), inactives show top-dose activity change, negative = growth inhibition, most hits filed as inhibitors; 12% of 420,000 active; AID 686979; further: potency means the concentration at half of the fitted maximal effect; nearly all actives have a fitted effect of over 55% in size
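Cell growth measured by CellTiter-Glo luminescence after a minimum 48 h, 37 C compound exposure with 20 nM CPT in Tdp1-knockout DT40 cells stably expressing hTDP1, seeded 400/well; qHTS titration format.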
ELG1 DNA repair = inhibitors of ELG1-dependent DNA repair in HEK293T cells | HEK293T ELG1-luciferase reporter, luminescence, 16 h; DNA damage induced by 5-fluorouridine | Potency, µM (titrated, usually from 46.1 µM), without a hit: top-dose activity change, negative = inhibition, most hits filed as inhibitors | AID 504467 | 2.3% of 330,000 active; further: potency means the concentration at half of the fitted maximal effect; nearly all actives have a fitted effect of over 55% in size
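HEK293T cells expressing luciferase-tagged ELG1 (2,000/well) received 5-Fluorouridine plus compound or DMSO for 16 hr at 37 °C. Luciferase was read by ONE-Glo luminescence after 30 min at room temperature.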
TDP1 cell noCPT = qHTS for Inhibitors of human tyrosyl-DNA phosphodiesterase 1 (TDP1): qHTS in cells in absence of CPT | DT40 Tdp1-/- hTDP1 cells, no CPT, ATP luminescence, 48 h | Potency, µM (top dose mostly 46.2 µM), for the others: at the top dose activity change, negative = growth inhibition, actives largely listed as inhibitors | 15% of 420,000 active; further: potency means the concentration at half of the fitted maximal effect; nearly all actives have a fitted effect of over 55% in size
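Chicken DT40 Tdp1-/- cells stably complemented with human TDP1 were seeded at 400 cells/well with DMSO in place of 20 nM camptothecin. After compound pinning, cells grew at least 48 hr at 37 °C; viability read by CellTiter-Glo luminescence.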
* = called active by the depositor; ? = inconclusive; . = not tested or not shown; [ ] = another dose, or the depositor's remark. Unless noted, the call rests on the fitted dose curve; in most records, active means well fitted curve in the direction sought with a large enough effect; inconclusive means small, poorly fitted or top-dose-only effect, or another doubt; inactive means no such curve, though single readings can be large; an effect the other way counts as inactive or inconclusive. On the % scale 0 is the no-effect control and ±100 the full control effect.

SMILES	TDP1 block	IL1B secr inh	Giardia killer	TDP1 cell CPT	ELG1 DNA repair	TDP1 cell noCPT
Cc1cc(C)cc(NC(=O)CN2C(=O)CCc3cc(S(=O)(=O)N4CCCCC4)ccc32)c1	4%	.	.	16µM*	.	?
COc1ccc(Cn2c(SCc3ccc(C(=O)NC4CCCCC4)cc3)nc3ccncc32)cc1	4%	.	.	?	.	16µM*
O=c1c2ccccc2sn1-c1ccccc1	12%	-101*	-3	2.6µM*	?	2.9µM*
Cc1nc2c(sc3nc(N4CCOCC4)c4c(c32)CC(C)(C)OC4)c(-c2ccc(Cl)cc2)c1C(=O)O	-4%	-1	-1	?	?	?
COc1cc(-c2cnc3ccccc3c2)cc2c1OCCN(C(=O)CCC(=O)c1ccc(F)cc1)C2	.	.	.	11%[9.04 µM]	.	-22%
N#CCC(=O)Nc1ncc(Cc2ccccc2Cl)s1	0%	-6	-5	-11%	-3%	-20%
CC(=O)c1c(C)[nH]c(C(=O)OCC(=O)N2CCc3ccccc3C2)c1C	1%	59	15	23µM*	?	16µM*
O=C(Cn1c(=O)oc2cc(S(=O)(=O)NCc3ccccc3)ccc21)NCc1ccccc1Cl	1%	.	.	7.3µM*	.	9.2µM*
COc1cc2[nH]c(C(=O)N3CCc4ccccc43)cc2c(OC)c1OC	.	-11	-6	?	?	?
CCC1(C2C=COC=C2)NC(=O)NC1=O (stereo unspecified)	.	10	.	1%	.	1%
O=C(NCc1ccco1)c1cccc(S(=O)(=O)N2CCCC2)c1	8%[0.0935 µM]	-8	5	1%	4%	-19%
CN=C1S/C(=C\c2ccc(N3CCOCC3)cc2C)C(=O)N1C	6%	19	-13	?	8.2µM*	?
COc1ccc(O)c(C(=O)c2coc(=N)c(C(=O)Nc3ccc(SC(F)F)cc3)c2)c1	9%	-54*	-2	?	16µM*	18µM*
CC(C)n1c(N2CCN(C(=O)c3cccs3)CC2)nc2ccccc21	7%	-9	7	?	-9%	23µM*
CCN1CCSc2ccc(C(=O)NCc3ccc(F)cc3)cc21	9%	.	.	.	.	.
O=C(CCS(=O)(=O)c1ccccc1)N(CCCN1CCOCC1)c1nc2ccccc2s1	6%	-107*	-6	5.2µM*	?	3.7µM*
O=c1c2ccccc2c(/C=N/c2n[nH]c(CCCO)n2)c(O)n1-c1ccccc1Cl	5%	-7	-19	?	-18%	-26%
CCCC(=O)OC1CCS(=O)(=O)c2sccc21 (stereo unspecified)	-1%	45	20	?	6%	-17%
Cc1cccc(Cn2cc(C(=O)Nc3ccc(F)c(C(F)(F)F)c3)ccc2=O)c1	0%	.	.	23µM*	.	15µM*
CCOC(=O)c1c(CSc2ccccc2)n(C)c2cc(Br)c(OCC(O)CNC(CO)(CO)CO)cc12 (stereo unspecified)	0%	-100*	6	?	?	15µM*
Cc1ccc(N(CC(=O)Nc2ccc(OC(F)(F)F)cc2)S(=O)(=O)c2c(C)noc2C)cc1	0%	.	.	21µM*	.	18µM*
Nc1nc2c(nc(Sc3ccc(Cl)cc3)n2C2OC(CO)C(O)C2O)c(=O)[nH]1 (stereo unspecified)	10%[56.1 µM]	.	.	?	.	?
CCn1cnc2cc(NCc3ccc(Br)cc3)ccc21	.	?	20	-27%	?	?
C=CCN1C(=O)C(O)(CC(=O)c2ccccc2)c2ccccc21 (stereo unspecified)	4%	0	12	?	-1%	18µM*
NC(Cc1ccccc1)C(=O)N1CCCCC1 (stereo unspecified)	.	-25	-28	15%	-4%	12%
